The panel holds about 83,000 compounds, 20% with a hit somewhere; the sample as a whole holds those more often.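 Interpretation: 100, growth as untreated; towards 0, rising growth inhibition; 0, no net growth; 0 to -100, cell death. Compounds scoring below 10 were considered active.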 Values without a mark were called inactive. Activity calls are given as the source filed them.
Key:
Test in all cases: NCI-60 one-dose screen, 48 h (100 = growth as untreated, 0 = no growth, -100 = all killed)
Settings in all cases: 10 µM unless noted
[1] = tested on: DU-145 prostate
[2] = tested on: K-562 leukemia
[3] = tested on: MALME-3M melanoma
[4] = tested on: MDA-MB-231 breast
[5] = tested on: RXF 393 renal
[6] = tested on: SF-268 CNS
[7] = tested on: SF-295 CNS
[8] = tested on: SF-539 CNS
[9] = tested on: UACC-257 melanoma
[10] = tested on: M14 melanoma
[11] = tested on: HCT-15 colon
[12] = tested on: HT29 colon
[13] = tested on: SNB-75 CNS
[14] = tested on: SNB-19 CNS
[15] = tested on: U251 CNS
[16] = tested on: SK-MEL-5 melanoma
[17] = tested on: UACC-62 melanoma
[18] = tested on: LOX IMVI melanoma
[19] = tested on: SK-MEL-28 melanoma
[20] = tested on: PC-3 prostate

Compound	growth [1]	growth [2]	growth [3]	growth [4]	growth [5]	growth [6]	growth [7]	growth [8]	growth [9]	growth [10]	growth [11]	growth [12]	growth [13]	growth [14]	growth [15]	growth [16]	growth [17]	growth [18]	growth [19]	growth [20]
Cc1cc(NS(=O)(=O)c2ccc(NC(=O)COc3ccc(-c4cc5ccccc5[nH]4)cc3)cc2)no1	18.5%	6.89% (active)	47.6%	18.9%	-24.6% (active)	27.3%	8.98% (active)	6.2% (active)	56.9%	-15.4% (active)	24.7%	12.3%	-12.2% (active)	29.6%	20.8%	12.4%	31.4%	4.54% (active)	18.9%	
Cn1c2c(cc(S(=O)(=O)c3ccccc3)c1=O)CCc1c-2cnn1-c1ccccc1Cl	120%	95.5%	108%	101%	111%	106%	87.9%	90.2%	89.8%	110%	95.9%	104%	92.5%	96.2%		105%	93.4%	107%	104%	93.5%
O=C(CCCCCCC(=O)Nc1ccc2c(c1)/C(=C/c1ccc[nH]1)C(=O)N2)NO	4.55% (active)	11.6%	36.5%	1.47% (active)	-30.8% (active)	-13% (active)	6.46% (active)	23%	9.98% (active)	3.6% (active)	41.5%	8.62% (active)	53%	16.3%	-9.13% (active)	-75% (active)		-69.8% (active)	14.6%	
CCCCCCCCCCCCSC1=CC(=O)C=CC1=O	111%	75%	102%	97.2%	78%	44.6%	51.8%	27.7%	73.2%	89.5%	74.6%	94.7%	44.9%	40.4%		97.5%	96.4%	28.1%	110%	16.8%
COc1ccc(/C=C2\CN(Cc3cn(CCCNc4ccnc5cc(Cl)ccc45)nn3)C/C(=C\c3ccc(OC)c(OC)c3)C2=O)cc1OC	11.7%	4.56% (active)	17.8%	-10.2% (active)	-95.1% (active)	-4.95% (active)	-55.9% (active)	6.69% (active)	45.3%	-21.5% (active)	9.96% (active)	-40.1% (active)	42.6%	33%	0.724% (active)	5.86% (active)		-68.9% (active)	40.1%	
COc1ccccc1/C=C/C(=O)/C=C/c1ccccc1O	-31.2% (active)	-6.29% (active)	-3.21% (active)	4.57% (active)	-75.8% (active)	1.68% (active)	-37.4% (active)	-63% (active)	69.7%	-31% (active)	-17.7% (active)	-41.8% (active)	31.3%	31.8%	-78.9% (active)	63.7%	-58.9% (active)	-67.7% (active)	-86.9% (active)	
O=C1/C(=C/c2ccc(Oc3ccccc3)cc2)N=C(c2ccccc2)N1CCc1cccs1	98%	84%	86.1%	79.8%	92.1%	80.8%	82.9%	104%	99.1%	58.7%	92.4%	35%	63.2%	89%	93.9%	95.2%	72%	62.1%	94%	
O=C1C2CC3C(CC2C(=O)[N]1[Sn]([c]1ccccc1)([c]1ccccc1)[c]1ccccc1)C1(Cl)C(Cl)=C(Cl)C3(Cl)C1(Cl)Cl (centres undefined)	-94.5% (active)	-30.8% (active)	-91.8% (active)	-94.7% (active)	-76.1% (active)	-88.7% (active)	-86.8% (active)	-99.9% (active)	-99.3% (active)	-94% (active)	-88% (active)	-87.3% (active)	-84.8% (active)	-97.4% (active)		-93.1% (active)	-95.7% (active)	-66.7% (active)	-94.2% (active)	-92.9% (active)
Cc1nc2cc(Nc3nc(Nc4ccc(F)cc4)nc(N4CCN(C)CC4)n3)ccc2n1Cc1ccccc1	16.7%	0.387% (active)	-83.4% (active)	-73.3% (active)	-82.7% (active)	14.6%	-62.5% (active)	-95.9% (active)	-83.7% (active)	-73% (active)	-34.3% (active)	-51.9% (active)	-20.4% (active)	44.2%		80.9%	-65.4% (active)	-73.6% (active)	-67.4% (active)	19.7%
O=C1/C(=C/c2ccc(Cl)cc2)CN(Cc2cn(CCCNc3ccnc4cc(Cl)ccc34)nn2)C/C1=C\c1ccc(Cl)cc1	-11.6% (active)	0.972% (active)	-64.6% (active)	-58.4% (active)	-97.6% (active)	-84.7% (active)	-56.1% (active)	-91.5% (active)	-69.4% (active)	-64.9% (active)	-74.2% (active)	-69.6% (active)	-4.46% (active)	-79.6% (active)	-91.9% (active)	-86.2% (active)		-86.2% (active)	-82.6% (active)	
COc1ccc(/C=C2\CN(Cc3cn(CCCNc4ccnc5cc(Cl)ccc45)nn3)C/C(=C\c3ccc(OC)cc3)C2=O)cc1	40.2%	63.2%	98.4%	52.6%	27.7%	45.5%	72.6%	78.1%	56%	70.8%	67.6%	14.6%	70.1%	72.9%	41.3%	52.7%		35.5%	80.5%	
COc1ccc(C2CC(c3cc(OC)c(OC)c(OC)c3)=NN2c2ccc(S(N)(=O)=O)cc2)cc1 (centres undefined)	85.7%	33.1%	101%	51.3%	79.3%	72.9%	55.2%	77.8%	73.7%	64.6%	66.8%	59.3%	33.1%	74%	53.2%	58.2%		52.9%	76.9%	
COc1cc(Cn2cc(F)c(=O)[nH]c2=O)cc(OC)c1	114% [50 µM]	95.6% [50 µM]	108% [50 µM]	95.7% [50 µM]	99.5% [50 µM]	96.1% [50 µM]	101% [50 µM]	101% [50 µM]	110% [50 µM]	100% [50 µM]	103% [50 µM]	110% [50 µM]	91.2% [50 µM]	101% [50 µM]	106% [50 µM]	103% [50 µM]	97.5% [50 µM]	86.2% [50 µM]	109% [50 µM]	
COc1ccc(-c2nc(Nc3ccc(F)cc3)nc(Nc3ccc4c(c3)nc(C)n4Cc3ccccc3)n2)cc1	54.7%	16.1%	52.8%	31.2%	35.7%	46.9%	49%	67.8%	43.8%	38.9%	33.4%	8.87% (active)	68%	60.7%	39.2%	47.1%		38.9%	56.6%	
O=C1c2c(c3c4cc(Br)ccc4[nH]c3c3ccc4ccccc4c23)C(=O)N1O	103%	71.6%	126%	81.7%	103%	81.1%	84.7%	96.4%	88.5%	94.1%	85.4%	30%	79.8%	85.1%	68.5%	96.7%	59.9%	67.8%	106%	
